This is a sample that favours compounds with a hit; in the whole collection about 0.74% have one here.
Redox H2O2 prof: compounds producing H2O2 with reducing agent – biochemical, NIH compound library profiling, artefact control for MLSCN library redox annotation, primary screen; DTT-dependent redox cycling H2O2, phenol red/HRP absorbance; 100% = 100 µM peroxide control, 0% = buffer; activation, % at 10 µM; 0.03% of 200,000 active;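 active means activation of at least 50% relative to the plate's high and low controls in the primary single-dose screen; inactive means activation below 50%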;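 further: compound incubated with DTT at 0.8 mM final as the reducing agent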
LYPLA2 counter: LYPLA2 inhibitors, primary screen, counter-screen for PME1 inhibitor project, biochemical, fluorescence polarization, FP-Rh probe ABPP; inhibition, % at 5.9 µM; recombinant LYPLA2; 0.38% of 320,000 active;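 active means inhibition above the screen-wide mean plus 3 SD, limit set per campaign, cut at about 26% in these data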
LYPLA1 counter: LYPLA1 inhibitors, primary screen, counter-screen for PME1 inhibitor project, biochemical, fluorescence polarization, FP-Rh probe ABPP | Acyl-protein thioesterase 1 (Homo sapiens), O75608 | recombinant LYPLA1 | inhibition, % at 5.9 µM | 0.16% of 320,000 active | AID 2174, 2009;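 active means inhibition above the mean of all tested compounds plus 3 SD, set per campaign, cut at about 14% in these data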;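 further: inhibitors block serine hydrolase probe labeling of LYPLA1 so polarization falls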
p97 inhibitor: inhibitors of human p97 ATPase, primary screen, biochemical | recombinant p97 ATPase, Kinase-Glo ATP luminescence, 3 h | inhibition, % at 8 µM | Transitional endoplasmic reticulum ATPase (Homo sapiens), P55072 | 0.42% of 220,000 active | AID 1481, 2009; in the data active means inhibition above about 15%
p97 confirm: p97 ATPase inhibitors, retest, confirmation, biochemical. shares compounds with p97 inhibitor. recombinant p97 ATPase, Kinase-Glo ATP luminescence. inhibition, % at 8 µM. 44% of 760 active;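 active means percent inhibition of p97 ATPase above a set limit, the primary screen's mean plus 3 SD, cut at about 15% in these data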
LYPLA1 conf: LYPLA1 inhibitors, retest, confirmation, counter-screen for PME1 inhibitor project, biochemical, fluorescence polarization, FP-Rh probe ABPP; shares compounds with LYPLA1 counter; recombinant LYPLA1; inhibition, % at 5.9 µM; 69% of 480 active;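 active means mean inhibition across replicates above the hit cutoff set in the primary screen, cut at about 15% in these data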;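 further: loss of FP-Rh probe labeling of LYPLA1 seen as lower polarization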
LYPLA2 conf: LYPLA2 inhibitors, retest, confirmation, counter-screen for PME1 inhibitor project, biochemical, fluorescence polarization, FP-Rh probe ABPP | recombinant LYPLA2 | shares compounds with LYPLA2 counter | inhibition, % at 5.9 µM | 72% of 1,100 active;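 active means mean inhibition across replicates above the hit cutoff set in the primary screen, cut at about 26% in these data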;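 further: blocked labeling of the enzyme by serine hydrolase FP-Rh probe lowers polarization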
LYPLA2 gel ABPP: LYPLA2 inhibitors in proteome, late-stage follow-up, gel-based competitive ABPP, fluorescence, assay provider | 30% of 150 active | AID 652029, 2013 | shares compounds with LYPLA2 counter | inhibition, % at 20 µM | rhLYPLA2 in mouse brain proteome, gel ABPP FP-Rh;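 active means inhibition of LYPLA2 enzyme probe labeling above about 50%, limit read from the data; inactive means inhibition below that limit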;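 further: loss of FP-Rh probe labeling of the LYPLA2 gel band measured as band density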
Hits are given with their value; n = inactive; x = not tested or not shown; ! = not active in a repeat.

SMILES | Redox H2O2 prof | LYPLA2 counter | LYPLA1 counter | p97 inhibitor | LYPLA1 conf | LYPLA2 conf | others
O=c1[nH]c(O)c(C=Nc2ccc(Cl)c(C(F)(F)F)c2)c(=O)[nH]1 | x | n | n | x | x | x
Cc1c(C)c2ccc(OCC(=O)N3CCC(C(=O)O)(c4ccccc4)CC3)c(C)c2oc1=O | x | n | n | x | x | x
N[C@@H]1C[C@H]1c1ccccc1 | x | n | n | x | x | x
Cc1ccccc1N1C(=O)/C(=C/c2ccco2)C(=O)NC1=S | x | 47 | n | x | x | 32
Cn1ncnc2c(=O)n(C)c(=O)nc1-2 | x | 96 | 77 | x | 88 | 96
C[n+]1c(-c2ccccc2)c2cc(N)ccc2c2ccc(N)cc21 | x | 116 | 89 | x | 68 | 76
O=C(COc1ccc2ccccc2c1)N1CCN(CC2CC3C=CC2C3)CC1 (stereo not given) | n | 26 | 20 | n | 34 | n
O=C(COC(=O)Cc1ccccc1)Nc1cccnc1Cl | n | n | n | n | x | x
O=C(COc1ccc(Br)cc1)N1CCN(Cc2ccc3c(c2)OCO3)CC1 | x | 32 | n | x | x | n
CCN(CC)C(=O)c1ccc(NC(=S)NC(=O)CCc2ccccc2)cc1 | x | 30 | n | x | x | n
Cc1cc2c(C(F)(F)F)cc(=O)oc2c2c1NCCC2 | n | n | n | n | x | x
c1ccc2nc(N3CCNCC3)ccc2c1 | x | n | n | x | x | x
c1ccc(C2=NP(N3CCOCC3)(N3CCOCC3)=NC(N3CCOCC3)=N2)cc1 | n | x | x | n | x | x
Clc1ccccc1C1NCc2ccccc2-n2cccc21 (stereo not given) | n | n | n | n | x | x
Cc1cc2c(C(C)C)c(O)c(O)c(C=O)c2c(O)c1-c1c(C)cc2c(C(C)C)c(O)c(O)c(C=O)c2c1O | n | x | x | 21! | x | x | p97 confirm=77
CC(C(=O)c1cn(C)c2ccccc12)c1ccccc1 (stereo not given) | n | n | n | n | x | x
C[N+]1(C)[C@@H]2CC[C@H]1CC(OC(=O)C(CO)c1ccccc1)C2 (stereo not given in full) | n | n | n | n | x | x
O=[N+]([O-])c1ccc(NCc2ccc(Cl)cc2)c2ccncc12 | x | 33 | n | x | x | 52 | LYPLA2 gel ABPP=n
Cc1ccc(OCC(=O)N2CCN(Cc3ccc4c(c3)OCO4)CC2)cc1C | n | n | n | n | x | x
O=c1cc(C(F)(F)F)c2cc3c4c(c2o1)CCCN4CCC3 | n | n | 18 | n | n | x
O=C(COc1ccccc1)N1CCN(C/C=C/c2ccccc2)CC1 | n | n | n | n | x | x
O=[N+]([O-])c1ccc(NCc2ccccc2)c2nonc12 | n | 64 | 53 | n | 36 | 50
C[N+](C)(C)CC(=O)O | x | n | n | x | x | x
O=[N+]([O-])c1ccc(N2CCCCCC2)c2nonc12 | x | n | 16 | x | 24 | x
C[N+]1(C)C2CCC1CC(OC(=O)c1ccccc1)C2 (stereo not given) | x | 26 | n | n | x | n
COC(=O)C1=C(c2ccc(OCc3ccccc3)cc2)C[C@@H]2CC[C@H]1N2C(=O)NCCCc1ccccc1 | x | n | n | x | x | x
O=C(COc1ccc(Cl)cc1)N1CCN(C/C=C/c2ccccc2)CC1 | n | 70 | 26 | n | 24 | 77
Cc1ccccc1NC(=O)Cc1nc(COC(=O)Cc2ccccc2)cs1 | x | 47 | 40 | x | n | n
